HTR5A ag – activates human HTR5A in OPRM1-OPRD1 agonist counter-screen; activation, % at 9.3 µM; AID 504692; 0.61% of 340,000 active; HTR5A agonist assay, luminescence, cell-based; P47898; in the data active = activation mostly above about 9.5%, no sharp cut-off; inactive = mostly below about 7.6%
Target sequence (P47898 whole entry, looked up): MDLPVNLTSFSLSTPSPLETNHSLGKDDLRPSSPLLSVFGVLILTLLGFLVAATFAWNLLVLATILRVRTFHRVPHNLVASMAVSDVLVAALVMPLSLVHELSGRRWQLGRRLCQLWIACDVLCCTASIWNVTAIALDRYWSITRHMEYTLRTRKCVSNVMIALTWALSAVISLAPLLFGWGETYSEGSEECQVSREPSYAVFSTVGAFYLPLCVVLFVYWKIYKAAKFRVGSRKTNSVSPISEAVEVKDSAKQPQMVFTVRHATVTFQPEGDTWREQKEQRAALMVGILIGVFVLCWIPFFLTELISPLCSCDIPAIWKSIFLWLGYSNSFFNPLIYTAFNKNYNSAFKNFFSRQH
MOR-DOR ag-1 – OPRM1-OPRD1 heterodimerization agonism; P35372+P41143; cells, luminescence; activation, % at 9.3 µM; 0.3% of 340,000 active; AID 504326
Bfl-1 A1 inh – inhibitors of the anti-apoptotic protein A1, read as caspase activation; AID 2462; 0.066% of 330,000 active; caspase activation, % (no concentration beside the values); MEF A1-2A-BIM cells, Caspase-Glo 3/7 luminescence, 3 h; percent of clofoctol response, vehicle zero;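 active = over half of replicate activation scores above 10%, or exactly half above 10 with the replicate mean above 10; inconclusive = replicate mean below 10 yet half the replicates above 10; inactive = over half of replicates below 10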
MOR-DOR inv ag – inverse agonist of human OPRM1-OPRD1 heterodimerization; P35372+P41143; cell-based MOR-DOR heterodimer luminescence, inverse agonism; inhibition, % at 9.3 µM; 0.21% of 340,000 active; AID 504357; in the data active = inhibition above about 22%, passing the limit was not always enough
HTR5A inv ag – HTR5A inverse agonism, opioid heterodimer counter-screen; AID 504634; 0.083% of 340,000 active; P47898; HTR5A cell line, luminescence; inhibition, % at 9.3 µM; in the data active = inhibition mostly above about 23%, no sharp cut-off; inactive = mostly below about 18%
MOR-DOR ag-2 – counter-screen for HTR5A agonists: OPRM1-OPRD1 heterodimerization agonism. shares compounds with HTR5A ag. U2OS counter-screen cells, complementation luminescence, 3 h. activation, % at 9.3 µM. 13% of 800 active. AID 504913
HTR5A ag conf – HTR5A (human) agonism, confirmation; HTR5A agonist cell assay, luminescence; shares compounds with HTR5A ag; 17% of 800 active; activation, % at 9.3 µM; in the data active = activation above about 17%
Hits are given with their value; - = inactive; ? = inconclusive; . = no result shown. The list is not random: actives were taken first. Their share in the collection is about 1.1%. Cut-off read from the data, not from the text of the source, unless noted: active = activation above about 18%; inactive = the rest.

SMILES	HTR5A ag	MOR-DOR ag-1	Bfl-1 A1 inh	MOR-DOR inv ag	HTR5A inv ag	MOR-DOR ag-2	HTR5A ag conf
CCOc1ccccc1N(CC(=O)NCCSc1ccccn1)S(=O)(=O)c1ccc(C)cc1	30	-	-	-	-	-	-
CC(C)c1ccc(NC(=S)NC2CCCCCC2)cc1	16	-	-	-	-	27	-
COc1ccc(C(=O)Cc2ccc(OC)c(OC)c2)c(OC)c1	19	-	-	-	-	-	-
Cc1cc(C)c(C#N)c(SCC(=O)Nc2cccc(S(=O)(=O)N3CCCC3)c2)n1	15	-	.	-	-	-	-
O=[N+]([O-])c1ccc(S(=O)(=O)Nc2ccc(S(=O)(=O)N3CCCC3)cc2)cc1	-	-	-	-	-	.	.
COc1ccc(NC(=O)c2sc3nc(N4CCOCC4)c4c(c3c2N)CC(C)(C)OC4)cc1	-	-	-	-	-	.	.
Cc1cc(NS(=O)(=O)c2ccc(NC(=O)COc3ccc(Cl)cc3Cl)cc2)no1	20	-	-	-	-	-	-
COc1cc(CN2CCN(Cc3ccc([N+](=O)[O-])cc3)CC2)c([N+](=O)[O-])cc1OC	15	-	-	-	-	-	-
CC(C)=C1SC(N2CCN(c3cccc(Cl)c3)CC2)=NC1=O	14	-	-	-	-	35	-
O=C(CNc1cccc(C(F)(F)F)c1)Nc1cccc(S(=O)(=O)N2CCCC2)c1	19	-	-	-	-	-	-
CCCOc1ccc(/C=C/C(=O)NC2CCCCC2)cc1	-	-	-	-	-	.	.
CN(C)c1cccc(C(=O)NCC2CCCO2)c1 (centres undefined)	20	-	-	-	-	-	-
O=C(NCCn1cccn1)C1CCC(=O)N(CC2CCCCC2)C1 (centres undefined)	25	-	-	-	-	-	-
CN(CC(=O)NC1CCN(Cc2ccccc2)CC1)S(=O)(=O)c1ccc(Br)s1	15	-	-	-	-	-	-
CCn1c(N2CCN(C(=S)NCC(C)C)CC2)nc2ccccc21	-	-	-	-	-	.	.
O=C1CC(c2ccccc2)Sc2ccccc2N1 (centres undefined)	17	-	-	-	-	-	-
CCOc1ccccc1N(CC(=O)NCCSc1ccccn1)S(=O)(=O)c1ccccc1	25	-	-	-	-	126	-
CCn1c(N2CCN(S(=O)(=O)c3ccc(Cl)cc3)CC2)nc2ccccc21	16	-	-	-	-	-	-
Oc1ccc(N2CCN(c3ncnc4sc(-c5ccccc5)cc34)CC2)cc1	26	-	.	-	-	-	-
COc1ccc(/C=C/C(=O)Nc2nonc2NC(C)=O)cc1	-	-	-	-	-	.	.
CC1CCN(Cc2nnc(-c3cccc(Br)c3)o2)CC1	-	-	-	-	-	.	.
O=C(Nc1nnc(SCC(=O)N2CCOCC2)s1)C1CC(=O)N(c2ccccc2)C1 (centres undefined)	17	-	-	-	-	32	-
CC1CCCN(S(=O)(=O)c2ccc(NC(=O)Cn3nnc(-c4ccccc4F)n3)cc2)C1 (centres undefined)	-	-	-	-	-	.	.
COC(=O)c1ccc(NC(=O)c2cc[n+](Cc3ccccc3)cc2)cc1	15	-	-	-	-	-	-
COc1ccccc1NC(=O)COC(=O)c1cnc(C)cn1	-	-	?	-	-	.	.
SMILES	HTR5A ag	MOR-DOR ag-1	Bfl-1 A1 inh	MOR-DOR inv ag	HTR5A inv ag	MOR-DOR ag-2	HTR5A ag conf
O=C(COC(=O)c1cccs1)Nc1ccc(F)c(F)c1	-	-	-	-	-	.	.
COc1ccccc1NC(=S)N1C2CCC1CC(NC(=O)NC13CC4CC(CC(C4)C1)C3)C2 (centres undefined)	16	-	-	-	-	-	-
CCOC(=O)c1cnc(SCC(=O)Nc2sc(C)c(C)c2C#N)nc1N	-	-	-	-	-	.	.
CCCC(=O)Nc1c(C)nn(C(=O)CCC)c1C	-	-	-	-	-	.	.
Cc1ccc(S(=O)(=O)Nc2cccc3ncccc23)cc1	-	-	-	-	-	.	.
CCC(=O)c1ccccc1OCC(=O)Nc1c(C)cccc1C	16	-	-	-	-	-	-
O=C(OCC(=O)N1CCC(Cc2ccccc2)CC1)c1ccc(CO)cc1	-	-	-	-	-	.	.
Cc1cc(C(=O)CSc2nc(N)cc(=O)[nH]2)c(C)n1CC1CCCO1 (centres undefined)	-	-	-	-	-	.	.
COC(=O)c1ccc(Cn2cc(Cl)cn2)cc1	24	-	-	-	-	-	-
CN(C)/C=C(\C=O)c1ncc(C(F)(F)F)cc1Cl	-	-	-	-	-	.	.
N=c1sccn1CC(=O)Nc1ccc(SC(F)F)cc1	-	-	-	-	-	.	.
Cc1cccc(N2CCN(S(=O)(=O)c3ccc4c(c3)CCCN4C(=O)C3CCC3)CC2)c1C	-	-	-	-	-	.	.
CCn1c2ccccc2c2cc(NC(=O)CSc3nnc(-c4ccc(OC)cc4)n3N)ccc21	19	-	-	-	-	-	-
O=C(N/N=C/c1cn(Cc2cccc(F)c2)c2ccccc12)c1cc(O)cc(O)c1	17	-	-	-	-	284	-
CC(=O)c1cccc(NC(=O)CN(C)S(=O)(=O)c2ccc3c(c2)CC(C)N3C(C)=O)c1 (centres undefined)	-	-	-	-	-	.	.
COc1ccc2c(c1)N(S(=O)(=O)c1ccccc1)CCC2=O	-	-	-	-	-	.	.
CCn1c(N2CCN(C(=S)NC)CC2)nc2ccccc21	24	-	-	-	-	-	-
CCCCCCCCCCn1c2c(c(=N)c3c1CCC3)CCC2	35	-	-	-	-	-	-
CCC(C)[C@@H](C(=O)Nc1ccc(OC)c(OC)c1)N1Cc2ccccc2C1=O (some centres undefined)	-	-	-	-	-	.	.
CN(CC(=O)NC1CCN(Cc2ccccc2)CC1)S(=O)(=O)c1ccc(Cl)cc1	-	-	-	-	-	.	.
Cc1ccc(C(=O)NC(=S)Nc2ccc(-c3ccc(CO)o3)cc2)cc1	15	-	-	-	-	-	-
CCCCc1cc(=O)oc2cc(OCC(=O)NC3CCN(Cc4ccccc4)CC3)ccc12	15	-	-	-	-	-	-
COC(=O)c1cccc(NC(=O)c2nn(C)c(=O)c3ccccc23)c1	-	-	-	-	-	.	.
O=C(NCc1ccccc1)c1cccc2c1C(=O)c1ccc(/C=C/c3ccccc3)cc1S2(=O)=O	-	-	-	-	-	.	.
CCOc1ccc(Cn2nnc(C(=O)Nc3cc(OC)cc(OC)c3)c2N)cc1	-	-	-	-	-	.	.
CCOC(=O)c1cccc(NC(=O)C2CCC(CNc3c(N4CCOCC4)c(=O)c3=O)CC2)c1 (centres undefined)	22	-	-	-	-	-	-
O=C(NCc1ccccc1)c1ccc(F)c(F)c1	14	-	-	-	-	-	-
NC(=O)/C=C/C(=O)Nc1ccc(Cl)cc1	-	-	-	-	-	.	.

Source: PubChem BioAssay (several laboratories)
